We go through 1 sequence from paper PMC7862700, “An all-to-all approach to the identification of sequence-specific readers for epigenetic DNA modifications on cytosine”.

Common to all, as to assay: DAPPL (digital affinity profiling via proximity ligation, sequencing); 10 mM Tris-HCl pH 7.5, 50 mM NaCl, 1 mM DTT, 4% glycerol, room temperature, 30 min; GST-TFs on glutathione beads, 16-mer random dsDNA library, 0.1% formaldehyde crosslink after washing; high values mean tight binding
For test [1], the target named is T1, FLI1 (Homo sapiens, UniProt Q01543 1-452).
T1 sequence: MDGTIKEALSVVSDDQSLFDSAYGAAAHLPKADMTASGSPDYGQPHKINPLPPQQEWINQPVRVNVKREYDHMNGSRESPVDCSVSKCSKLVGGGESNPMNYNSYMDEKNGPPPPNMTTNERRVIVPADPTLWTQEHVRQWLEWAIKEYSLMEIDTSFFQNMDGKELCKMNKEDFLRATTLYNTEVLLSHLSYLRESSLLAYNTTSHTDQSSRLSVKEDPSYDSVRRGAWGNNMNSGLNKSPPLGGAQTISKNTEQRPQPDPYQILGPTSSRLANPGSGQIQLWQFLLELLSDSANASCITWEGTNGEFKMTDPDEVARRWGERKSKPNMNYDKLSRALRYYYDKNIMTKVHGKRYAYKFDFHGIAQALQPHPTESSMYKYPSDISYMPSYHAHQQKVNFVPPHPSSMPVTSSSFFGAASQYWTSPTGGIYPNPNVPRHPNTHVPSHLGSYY
To be noted: protein: recombinant; tags: N-terminal GST; dsDNA, one strand shown. Summed up: (§1)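 Pools were built from human transcription factors expressed in yeast as GST fusions, captured on glutathione beads and DNA-barcoded, along with a tag-only sample. Incubation with 200 nmole of a 16-mer random double-stranded DNA library lasted 30 min at room temperature in Tris/NaCl/DTT/glycerol buffer, and was followed by washing, 0.1% formaldehyde crosslinking, proximity ligation, PCR amplification and Illumina NextSeq500 sequencing. Binding signal is the quotient of each hexamer's read frequency for a factor and its frequency for the tag-only sample.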

Test [2] addresses T2, ELK1 (Homo sapiens, UniProt P19419 1-428).
T2 sequence: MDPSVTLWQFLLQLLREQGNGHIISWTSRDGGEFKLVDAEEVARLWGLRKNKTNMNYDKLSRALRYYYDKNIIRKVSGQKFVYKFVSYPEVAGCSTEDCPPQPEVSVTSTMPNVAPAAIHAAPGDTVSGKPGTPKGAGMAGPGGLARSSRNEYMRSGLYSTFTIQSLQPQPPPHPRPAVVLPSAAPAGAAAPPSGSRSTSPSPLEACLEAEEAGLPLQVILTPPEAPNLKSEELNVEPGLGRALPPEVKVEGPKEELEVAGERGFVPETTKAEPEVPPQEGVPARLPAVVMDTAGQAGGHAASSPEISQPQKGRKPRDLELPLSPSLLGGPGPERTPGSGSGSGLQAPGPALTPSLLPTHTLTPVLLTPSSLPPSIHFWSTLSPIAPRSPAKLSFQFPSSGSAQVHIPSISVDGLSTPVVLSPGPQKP
As to conditions: protein: recombinant; tags: N-terminal GST; dsDNA, one strand shown. Summed up:
as §1

Test [3] addresses T3, GABPA (Homo sapiens, UniProt Q06546 1-454).
T3 sequence: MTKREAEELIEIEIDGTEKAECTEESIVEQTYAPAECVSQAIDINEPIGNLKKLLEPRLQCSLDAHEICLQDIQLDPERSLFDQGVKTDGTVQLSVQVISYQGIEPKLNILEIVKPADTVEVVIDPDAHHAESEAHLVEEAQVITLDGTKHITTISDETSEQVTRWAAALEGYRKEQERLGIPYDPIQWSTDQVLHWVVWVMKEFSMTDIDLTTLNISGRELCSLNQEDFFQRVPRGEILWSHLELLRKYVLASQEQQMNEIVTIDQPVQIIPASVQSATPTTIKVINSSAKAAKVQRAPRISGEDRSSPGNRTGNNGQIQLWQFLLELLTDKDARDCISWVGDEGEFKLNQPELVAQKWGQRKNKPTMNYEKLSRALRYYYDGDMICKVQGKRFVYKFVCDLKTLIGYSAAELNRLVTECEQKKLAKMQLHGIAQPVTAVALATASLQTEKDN
To be noted: protein: recombinant; tags: N-terminal GST; dsDNA, one strand shown. Summed up:
as §1

Test [4] has as its target T4, ERG (Homo sapiens, UniProt P11308 1-479).
T4 sequence: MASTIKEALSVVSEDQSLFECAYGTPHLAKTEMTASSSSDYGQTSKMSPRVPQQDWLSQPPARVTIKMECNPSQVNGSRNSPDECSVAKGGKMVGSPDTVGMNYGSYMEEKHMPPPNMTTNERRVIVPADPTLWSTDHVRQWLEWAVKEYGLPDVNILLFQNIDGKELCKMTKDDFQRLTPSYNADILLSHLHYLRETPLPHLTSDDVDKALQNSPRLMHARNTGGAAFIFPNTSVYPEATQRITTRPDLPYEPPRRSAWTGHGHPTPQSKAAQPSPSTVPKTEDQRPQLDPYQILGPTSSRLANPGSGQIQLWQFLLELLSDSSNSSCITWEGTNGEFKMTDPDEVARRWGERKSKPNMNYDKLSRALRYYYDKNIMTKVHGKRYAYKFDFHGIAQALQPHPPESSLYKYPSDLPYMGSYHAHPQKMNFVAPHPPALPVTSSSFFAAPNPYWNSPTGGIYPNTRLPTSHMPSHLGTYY
To be noted: protein: recombinant; tags: N-terminal GST; dsDNA, one strand shown. Summed up:
as §1

Test [5] concerns the target ELF1 (Homo sapiens, UniProt P32519 1-619). To be noted: protein: recombinant; tags: N-terminal GST; dsDNA, one strand shown. Summed up: as §1
The target of test [6] is T5, EHF (Homo sapiens, UniProt Q9NZC4 1-300).
T5 sequence: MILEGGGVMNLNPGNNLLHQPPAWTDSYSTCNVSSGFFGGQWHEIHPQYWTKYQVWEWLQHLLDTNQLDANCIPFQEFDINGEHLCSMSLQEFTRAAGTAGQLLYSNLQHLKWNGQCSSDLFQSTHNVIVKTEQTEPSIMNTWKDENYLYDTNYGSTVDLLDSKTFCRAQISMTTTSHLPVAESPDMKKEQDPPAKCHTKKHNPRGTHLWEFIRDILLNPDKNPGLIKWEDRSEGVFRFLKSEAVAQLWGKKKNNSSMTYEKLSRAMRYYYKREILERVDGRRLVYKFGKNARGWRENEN
To be noted: protein: recombinant; tags: N-terminal GST; dsDNA, one strand shown. Summed up: as §1

Test [7] addresses SPI1 (Homo sapiens, UniProt P17947 1-270). To be noted: protein: recombinant; tags: N-terminal GST; dsDNA, one strand shown. Summed up: as §1
Test [8] addresses SPIB (Homo sapiens, UniProt Q01892 1-262). To be noted: protein: recombinant; tags: N-terminal GST; dsDNA, one strand shown. Summed up: as §1
In test [9] the target is T6, ELK3 (Homo sapiens, UniProt P41970 1-407).
T6 sequence: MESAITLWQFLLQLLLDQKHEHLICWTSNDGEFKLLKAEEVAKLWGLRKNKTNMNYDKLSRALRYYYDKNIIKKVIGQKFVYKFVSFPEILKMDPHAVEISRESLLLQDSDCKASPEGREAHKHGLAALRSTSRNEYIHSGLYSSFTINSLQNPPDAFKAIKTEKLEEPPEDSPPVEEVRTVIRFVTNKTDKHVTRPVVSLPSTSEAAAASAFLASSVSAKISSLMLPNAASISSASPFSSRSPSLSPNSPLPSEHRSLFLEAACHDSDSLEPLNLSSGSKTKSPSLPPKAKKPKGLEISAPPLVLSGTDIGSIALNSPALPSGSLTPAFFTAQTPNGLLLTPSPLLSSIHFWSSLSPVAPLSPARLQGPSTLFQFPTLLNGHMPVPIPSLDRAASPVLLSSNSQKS
As to conditions: protein: recombinant; tags: N-terminal GST; dsDNA, one strand shown. Summed up:
as §1

Test [10] has as its target T7, FEV (Homo sapiens, UniProt Q99581 1-238).
T7 sequence: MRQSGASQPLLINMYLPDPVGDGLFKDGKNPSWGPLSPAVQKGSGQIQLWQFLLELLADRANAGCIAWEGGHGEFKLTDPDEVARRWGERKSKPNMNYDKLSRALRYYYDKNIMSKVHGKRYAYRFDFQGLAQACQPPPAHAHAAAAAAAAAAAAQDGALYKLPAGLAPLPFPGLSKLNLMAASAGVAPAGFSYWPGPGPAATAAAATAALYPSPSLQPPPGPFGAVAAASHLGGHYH
As to conditions: protein: recombinant; tags: N-terminal GST; dsDNA, one strand shown. Summed up:
as §1

The target of test [11] is ETV5 (Homo sapiens, UniProt P41161 1-510). To be noted: protein: recombinant; tags: N-terminal GST; dsDNA, one strand shown. Summed up:
as §1

The target of test [12] is HSF1 (Homo sapiens, UniProt Q00613 1-529). To be noted: protein: recombinant; tags: N-terminal GST; chain copies: 3; dsDNA, one strand shown. Summed up:
as §1

Test [13] has as its target T8, SPIC (Homo sapiens, UniProt Q8N5J4 1-248).
T8 sequence: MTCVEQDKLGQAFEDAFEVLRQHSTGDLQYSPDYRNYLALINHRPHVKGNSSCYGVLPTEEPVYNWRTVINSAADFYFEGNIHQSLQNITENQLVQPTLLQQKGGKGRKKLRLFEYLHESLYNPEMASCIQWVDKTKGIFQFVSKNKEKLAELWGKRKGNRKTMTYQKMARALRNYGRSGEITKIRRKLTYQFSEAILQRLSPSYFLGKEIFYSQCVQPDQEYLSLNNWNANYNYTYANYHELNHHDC
As to conditions: protein: recombinant; tags: N-terminal GST; dsDNA, one strand shown. Summed up: as §1

Test [14] addresses ELF4 (Homo sapiens, UniProt Q99607 1-663). To be noted: protein: recombinant; tags: N-terminal GST; dsDNA, one strand shown. Summed up: as §1
In test [15] the target is T9, ELK4 (Homo sapiens, UniProt P28324-2 1-405).
T9 sequence: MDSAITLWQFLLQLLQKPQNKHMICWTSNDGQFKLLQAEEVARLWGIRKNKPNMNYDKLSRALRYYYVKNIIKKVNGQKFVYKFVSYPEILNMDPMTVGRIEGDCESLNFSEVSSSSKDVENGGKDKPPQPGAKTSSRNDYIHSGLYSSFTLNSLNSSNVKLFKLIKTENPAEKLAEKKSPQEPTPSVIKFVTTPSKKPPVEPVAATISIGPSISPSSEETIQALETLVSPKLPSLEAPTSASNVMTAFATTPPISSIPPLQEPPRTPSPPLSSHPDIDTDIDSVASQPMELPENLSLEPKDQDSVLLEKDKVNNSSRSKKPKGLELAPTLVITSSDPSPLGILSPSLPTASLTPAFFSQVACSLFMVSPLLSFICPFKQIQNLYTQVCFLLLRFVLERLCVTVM
As to conditions: protein: recombinant; tags: N-terminal GST; dsDNA, one strand shown. Summed up:
as §1

The target of test [16] is T10, ETV2 (Homo sapiens, UniProt O00321 1-342).
T10 sequence: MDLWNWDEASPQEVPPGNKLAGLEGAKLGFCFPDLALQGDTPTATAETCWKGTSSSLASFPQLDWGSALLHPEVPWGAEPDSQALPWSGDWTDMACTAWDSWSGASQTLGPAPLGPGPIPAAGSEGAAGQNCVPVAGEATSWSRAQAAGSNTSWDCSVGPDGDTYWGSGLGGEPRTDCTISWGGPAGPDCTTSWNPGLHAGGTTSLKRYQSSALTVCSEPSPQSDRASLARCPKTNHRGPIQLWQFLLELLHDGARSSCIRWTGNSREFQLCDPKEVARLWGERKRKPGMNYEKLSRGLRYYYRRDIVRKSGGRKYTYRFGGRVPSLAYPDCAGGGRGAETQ
As to conditions: protein: recombinant; tags: N-terminal GST; dsDNA, one strand shown. Summed up:
as §1

Test [17] concerns the target T11, ELF3 (Homo sapiens, UniProt P78545 1-371).
T11 sequence: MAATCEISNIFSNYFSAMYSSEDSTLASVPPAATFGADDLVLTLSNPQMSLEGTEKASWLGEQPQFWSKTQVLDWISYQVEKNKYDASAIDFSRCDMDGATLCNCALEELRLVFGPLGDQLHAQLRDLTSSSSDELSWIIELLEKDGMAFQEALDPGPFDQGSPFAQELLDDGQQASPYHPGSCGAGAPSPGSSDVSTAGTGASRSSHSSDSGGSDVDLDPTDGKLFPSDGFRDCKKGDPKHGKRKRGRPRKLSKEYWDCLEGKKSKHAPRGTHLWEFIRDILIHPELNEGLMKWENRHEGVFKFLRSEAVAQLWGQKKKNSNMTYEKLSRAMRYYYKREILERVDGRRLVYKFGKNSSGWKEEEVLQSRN
To be noted: protein: recombinant; tags: N-terminal GST; dsDNA, one strand shown. Summed up: as §1

The target in test [18] is CRX (Homo sapiens, UniProt O43186 1-299). As to conditions: protein: recombinant; tags: N-terminal GST; dsDNA, one strand shown. Summed up: as §1
Sequence of CRX (O43186 whole entry): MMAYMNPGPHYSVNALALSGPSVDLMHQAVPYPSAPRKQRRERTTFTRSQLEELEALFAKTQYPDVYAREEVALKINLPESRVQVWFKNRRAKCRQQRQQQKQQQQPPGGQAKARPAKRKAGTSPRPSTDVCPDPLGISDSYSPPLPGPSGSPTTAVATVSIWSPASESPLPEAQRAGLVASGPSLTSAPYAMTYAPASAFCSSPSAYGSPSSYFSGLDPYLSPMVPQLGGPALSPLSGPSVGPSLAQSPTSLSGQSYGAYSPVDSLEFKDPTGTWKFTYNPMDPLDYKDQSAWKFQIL
Test [19] deals with ETV1 (Homo sapiens, UniProt P50549 1-477). As to conditions: protein: recombinant; tags: N-terminal GST; dsDNA, one strand shown. Summed up:
as §1

Sequence of ETV5 (P41161 whole entry): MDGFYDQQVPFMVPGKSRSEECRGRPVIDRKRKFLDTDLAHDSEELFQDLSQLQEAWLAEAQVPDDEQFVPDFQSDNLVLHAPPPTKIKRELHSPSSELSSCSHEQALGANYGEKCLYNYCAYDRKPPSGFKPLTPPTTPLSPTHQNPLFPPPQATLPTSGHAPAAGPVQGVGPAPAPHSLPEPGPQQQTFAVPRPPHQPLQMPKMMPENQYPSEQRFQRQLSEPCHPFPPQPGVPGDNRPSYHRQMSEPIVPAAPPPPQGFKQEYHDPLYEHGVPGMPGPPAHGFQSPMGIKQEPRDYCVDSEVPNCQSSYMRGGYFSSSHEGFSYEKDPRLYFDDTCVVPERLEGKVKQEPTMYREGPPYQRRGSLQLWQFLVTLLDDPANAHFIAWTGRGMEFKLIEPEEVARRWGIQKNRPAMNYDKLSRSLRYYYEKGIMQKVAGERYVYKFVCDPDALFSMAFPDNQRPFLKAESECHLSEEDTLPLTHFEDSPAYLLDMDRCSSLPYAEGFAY
Sequence of ELF1 (P32519 whole entry): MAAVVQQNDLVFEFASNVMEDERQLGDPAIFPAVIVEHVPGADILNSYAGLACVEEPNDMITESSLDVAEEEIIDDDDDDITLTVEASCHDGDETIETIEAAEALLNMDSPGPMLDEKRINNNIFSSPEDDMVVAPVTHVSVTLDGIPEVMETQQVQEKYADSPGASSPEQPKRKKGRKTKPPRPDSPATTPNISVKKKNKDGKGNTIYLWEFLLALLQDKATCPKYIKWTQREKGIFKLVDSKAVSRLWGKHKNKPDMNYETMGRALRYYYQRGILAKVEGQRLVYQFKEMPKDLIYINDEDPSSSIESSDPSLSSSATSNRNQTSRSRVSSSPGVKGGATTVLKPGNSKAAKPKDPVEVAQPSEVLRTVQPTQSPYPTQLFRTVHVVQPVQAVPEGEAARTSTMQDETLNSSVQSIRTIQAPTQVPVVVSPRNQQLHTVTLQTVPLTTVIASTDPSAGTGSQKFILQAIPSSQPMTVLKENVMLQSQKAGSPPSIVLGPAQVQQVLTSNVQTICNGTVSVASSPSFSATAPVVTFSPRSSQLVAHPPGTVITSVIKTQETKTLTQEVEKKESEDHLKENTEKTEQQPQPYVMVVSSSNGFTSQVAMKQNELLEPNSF
Sequence of SPIB (Q01892 whole entry): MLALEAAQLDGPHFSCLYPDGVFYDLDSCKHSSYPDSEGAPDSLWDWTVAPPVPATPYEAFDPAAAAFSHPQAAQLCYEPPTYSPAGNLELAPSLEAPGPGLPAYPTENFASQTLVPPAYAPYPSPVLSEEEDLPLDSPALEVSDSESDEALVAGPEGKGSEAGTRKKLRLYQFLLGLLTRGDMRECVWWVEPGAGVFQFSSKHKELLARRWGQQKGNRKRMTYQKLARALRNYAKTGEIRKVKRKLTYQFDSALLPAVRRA
Sequence of HSF1 (Q00613 whole entry): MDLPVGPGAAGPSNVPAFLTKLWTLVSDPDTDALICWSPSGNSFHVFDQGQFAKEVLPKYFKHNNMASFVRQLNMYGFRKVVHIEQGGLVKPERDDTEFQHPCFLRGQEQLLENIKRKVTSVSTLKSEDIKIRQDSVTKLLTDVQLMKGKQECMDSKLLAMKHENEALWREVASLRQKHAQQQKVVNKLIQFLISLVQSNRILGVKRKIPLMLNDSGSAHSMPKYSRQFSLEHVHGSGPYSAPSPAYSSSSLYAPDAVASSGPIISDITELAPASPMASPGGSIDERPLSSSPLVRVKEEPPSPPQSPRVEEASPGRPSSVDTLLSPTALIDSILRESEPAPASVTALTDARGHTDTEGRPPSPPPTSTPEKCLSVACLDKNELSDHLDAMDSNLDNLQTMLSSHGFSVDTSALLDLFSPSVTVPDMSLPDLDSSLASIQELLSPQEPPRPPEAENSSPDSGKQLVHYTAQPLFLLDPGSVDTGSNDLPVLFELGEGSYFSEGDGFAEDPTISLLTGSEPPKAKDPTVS
Sequence of ELF4 (Q99607 whole entry): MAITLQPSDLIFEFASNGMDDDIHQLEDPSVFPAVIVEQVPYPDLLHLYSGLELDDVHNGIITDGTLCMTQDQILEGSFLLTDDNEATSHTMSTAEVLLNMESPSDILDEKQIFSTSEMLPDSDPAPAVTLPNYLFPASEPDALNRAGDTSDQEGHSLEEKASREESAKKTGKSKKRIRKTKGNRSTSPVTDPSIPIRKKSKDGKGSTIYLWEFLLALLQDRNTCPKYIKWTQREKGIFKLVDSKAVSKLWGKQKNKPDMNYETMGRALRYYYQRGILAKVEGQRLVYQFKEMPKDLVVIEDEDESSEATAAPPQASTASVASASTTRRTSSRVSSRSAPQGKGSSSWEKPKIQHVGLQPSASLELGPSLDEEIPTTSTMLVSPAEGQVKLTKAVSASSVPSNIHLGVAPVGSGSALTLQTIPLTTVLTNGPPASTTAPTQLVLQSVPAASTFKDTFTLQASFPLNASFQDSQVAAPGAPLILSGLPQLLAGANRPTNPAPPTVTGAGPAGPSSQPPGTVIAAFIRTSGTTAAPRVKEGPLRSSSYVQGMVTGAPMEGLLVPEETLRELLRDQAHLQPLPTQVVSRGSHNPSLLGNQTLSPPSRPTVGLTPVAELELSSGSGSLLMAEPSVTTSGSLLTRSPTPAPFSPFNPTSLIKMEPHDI
Sequence of ETV1 (P50549 whole entry): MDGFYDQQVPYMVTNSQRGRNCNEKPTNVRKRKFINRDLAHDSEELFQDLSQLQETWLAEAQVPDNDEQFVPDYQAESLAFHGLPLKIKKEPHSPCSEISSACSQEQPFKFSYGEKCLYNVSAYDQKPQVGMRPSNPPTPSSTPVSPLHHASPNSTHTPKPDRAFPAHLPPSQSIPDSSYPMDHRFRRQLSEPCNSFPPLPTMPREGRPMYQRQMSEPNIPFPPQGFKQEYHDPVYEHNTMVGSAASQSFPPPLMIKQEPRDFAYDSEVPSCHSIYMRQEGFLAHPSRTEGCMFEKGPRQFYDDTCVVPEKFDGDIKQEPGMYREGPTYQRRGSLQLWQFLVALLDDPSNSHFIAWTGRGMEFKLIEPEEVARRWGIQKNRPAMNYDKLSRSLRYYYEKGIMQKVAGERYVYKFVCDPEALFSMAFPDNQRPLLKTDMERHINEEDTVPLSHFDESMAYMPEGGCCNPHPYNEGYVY

For the sequence GGAATT, the binding signal in test [1] was 1.14 fold enrichment (6-mer frequency, TF over GST control); in [2], 1.1 fold enrichment (6-mer frequency, TF over GST control); in test [3], 1 fold enrichment (6-mer frequency, TF over GST control); in test [4], 1.12 fold enrichment (6-mer frequency, TF over GST control); in [5], 1.07 fold enrichment (6-mer frequency, TF over GST control); in [6] it was 1.24 fold enrichment (6-mer frequency, TF over GST control). Besides, the binding signal is 1.16 fold enrichment (6-mer frequency, TF over GST control) in test [7]; 1.18 fold enrichment (6-mer frequency, TF over GST control) in test [8]; 1.24 fold enrichment (6-mer frequency, TF over GST control) in test [9]; 1.17 fold enrichment (6-mer frequency, TF over GST control) in [10]; 1.21 fold enrichment (6-mer frequency, TF over GST control) in test [11]; 1.45 fold enrichment (6-mer frequency, TF over GST control) in test [12]. Also, the binding signal in test [13] is 1.11 fold enrichment (6-mer frequency, TF over GST control); in [14], 1.07 fold enrichment (6-mer frequency, TF over GST control); in test [15] it was 1.1 fold enrichment (6-mer frequency, TF over GST control); in test [16] it was 1.13 fold enrichment (6-mer frequency, TF over GST control); in test [17], 1.12 fold enrichment (6-mer frequency, TF over GST control); in test [18], 1.46 fold enrichment (6-mer frequency, TF over GST control). Also, the binding signal in test [19] was 1.18 fold enrichment (6-mer frequency, TF over GST control).
